This passage reports binding signal results from article PMC7862700, “An all-to-all approach to the identification of sequence-specific readers for epigenetic DNA modifications on cytosine”.

Holding throughout (assay): DAPPL (digital affinity profiling via proximity ligation, sequencing); 10 mM Tris-HCl pH 7.5, 50 mM NaCl, 1 mM DTT, 4% glycerol, room temperature, 30 min; GST-TFs on glutathione beads, 16-mer random dsDNA library, 0.1% formaldehyde crosslink after washing; high values mean tight binding
Test [1] has as its target T1, GABPA (Homo sapiens, UniProt Q06546 1-454).
T1 sequence: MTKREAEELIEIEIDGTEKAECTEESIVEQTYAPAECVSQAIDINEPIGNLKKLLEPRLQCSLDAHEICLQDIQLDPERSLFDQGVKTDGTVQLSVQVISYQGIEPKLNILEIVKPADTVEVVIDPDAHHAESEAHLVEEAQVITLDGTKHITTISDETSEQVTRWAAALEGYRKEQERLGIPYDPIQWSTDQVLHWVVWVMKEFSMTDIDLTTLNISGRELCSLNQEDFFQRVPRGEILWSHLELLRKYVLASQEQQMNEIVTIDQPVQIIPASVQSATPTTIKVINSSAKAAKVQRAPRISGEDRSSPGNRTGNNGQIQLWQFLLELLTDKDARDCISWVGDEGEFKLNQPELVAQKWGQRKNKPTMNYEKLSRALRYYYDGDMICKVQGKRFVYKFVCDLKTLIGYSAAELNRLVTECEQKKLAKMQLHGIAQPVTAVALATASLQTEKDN
As to conditions: protein: recombinant; tags: N-terminal GST; dsDNA, one strand shown. The procedure, abridged: (§1)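 A tag-only sample was pooled with DNA-barcoded human transcription factors that had been expressed in yeast as GST fusions and captured on glutathione beads. The pools were incubated for 30 min at room temperature with 200 nmole of a random double-stranded 16-mer DNA library in Tris/NaCl/DTT/glycerol buffer, then washed, crosslinked with 0.1% formaldehyde, proximity-ligated (BsaI/T4 ligase, 1 h, 37 °C), PCR-amplified and sequenced on an Illumina NextSeq500. Binding signal is each hexamer's read frequency for a factor divided by its frequency for the tag-only sample.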

The target in test [2] is HSF1 (Homo sapiens, UniProt Q00613 1-529). As to conditions: protein: recombinant; tags: N-terminal GST; chain copies: 3; dsDNA, one strand shown. In outline:
as §1

The target in test [3] is ELF4 (Homo sapiens, UniProt Q99607 1-663). The following applies: protein: recombinant; tags: N-terminal GST; dsDNA, one strand shown. The procedure, abridged:
as §1

Test [4] concerns the target CRX (Homo sapiens, UniProt O43186 1-299). The following applies: protein: recombinant; tags: N-terminal GST; dsDNA, one strand shown. In outline:
as §1

The target in test [5] is ETV1 (Homo sapiens, UniProt P50549 1-477). As to conditions: protein: recombinant; tags: N-terminal GST; dsDNA, one strand shown. In outline: as §1
Sequence of ETV1 (P50549 whole entry): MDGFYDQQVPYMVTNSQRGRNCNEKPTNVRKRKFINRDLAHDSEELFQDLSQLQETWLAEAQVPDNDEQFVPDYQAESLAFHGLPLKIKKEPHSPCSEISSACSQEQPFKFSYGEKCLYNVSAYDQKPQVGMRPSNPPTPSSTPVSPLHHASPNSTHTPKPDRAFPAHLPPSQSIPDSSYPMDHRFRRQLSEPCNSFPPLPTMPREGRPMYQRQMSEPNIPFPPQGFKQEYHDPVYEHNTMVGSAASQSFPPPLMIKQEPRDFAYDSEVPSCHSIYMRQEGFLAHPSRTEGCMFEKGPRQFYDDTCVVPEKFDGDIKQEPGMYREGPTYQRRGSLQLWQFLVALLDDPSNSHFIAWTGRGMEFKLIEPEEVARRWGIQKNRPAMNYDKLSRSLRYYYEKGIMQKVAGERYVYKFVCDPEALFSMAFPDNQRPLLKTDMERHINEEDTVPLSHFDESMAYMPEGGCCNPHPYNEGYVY
Test [6] deals with T2, ERF (Homo sapiens, UniProt P50548 1-548).
T2 sequence: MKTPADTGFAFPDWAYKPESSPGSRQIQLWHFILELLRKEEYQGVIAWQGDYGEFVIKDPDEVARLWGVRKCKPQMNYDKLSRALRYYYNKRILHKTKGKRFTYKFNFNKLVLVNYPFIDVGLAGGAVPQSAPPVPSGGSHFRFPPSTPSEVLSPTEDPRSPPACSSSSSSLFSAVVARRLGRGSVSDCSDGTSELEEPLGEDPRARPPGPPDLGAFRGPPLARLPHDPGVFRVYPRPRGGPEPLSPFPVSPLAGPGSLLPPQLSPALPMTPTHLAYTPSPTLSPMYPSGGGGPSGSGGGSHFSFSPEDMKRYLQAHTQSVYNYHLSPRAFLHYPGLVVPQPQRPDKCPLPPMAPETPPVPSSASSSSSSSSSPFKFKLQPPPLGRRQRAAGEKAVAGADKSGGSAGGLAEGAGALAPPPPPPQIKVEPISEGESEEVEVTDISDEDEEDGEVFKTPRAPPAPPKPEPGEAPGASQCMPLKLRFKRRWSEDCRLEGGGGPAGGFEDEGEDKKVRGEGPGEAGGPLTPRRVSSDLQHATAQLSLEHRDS
As to conditions: protein: recombinant; tags: N-terminal GST; dsDNA, one strand shown. The procedure, abridged: as §1

The target in test [7] is T3, ELK4 (Homo sapiens, UniProt P28324-2 1-405).
T3 sequence: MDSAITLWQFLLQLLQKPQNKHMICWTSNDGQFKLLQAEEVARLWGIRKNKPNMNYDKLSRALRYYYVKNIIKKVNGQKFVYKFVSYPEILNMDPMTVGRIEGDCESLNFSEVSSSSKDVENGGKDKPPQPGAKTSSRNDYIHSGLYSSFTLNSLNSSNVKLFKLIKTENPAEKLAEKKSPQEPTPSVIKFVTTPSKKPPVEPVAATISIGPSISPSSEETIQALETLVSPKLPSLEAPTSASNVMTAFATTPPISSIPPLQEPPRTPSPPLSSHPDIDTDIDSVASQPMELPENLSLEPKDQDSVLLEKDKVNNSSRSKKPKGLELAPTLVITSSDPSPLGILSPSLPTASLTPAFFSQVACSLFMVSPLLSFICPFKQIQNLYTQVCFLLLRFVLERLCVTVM
As to conditions: protein: recombinant; tags: N-terminal GST; dsDNA, one strand shown. The procedure, abridged: as §1

Test [8] has as its target T4, ETV2 (Homo sapiens, UniProt O00321 1-342).
T4 sequence: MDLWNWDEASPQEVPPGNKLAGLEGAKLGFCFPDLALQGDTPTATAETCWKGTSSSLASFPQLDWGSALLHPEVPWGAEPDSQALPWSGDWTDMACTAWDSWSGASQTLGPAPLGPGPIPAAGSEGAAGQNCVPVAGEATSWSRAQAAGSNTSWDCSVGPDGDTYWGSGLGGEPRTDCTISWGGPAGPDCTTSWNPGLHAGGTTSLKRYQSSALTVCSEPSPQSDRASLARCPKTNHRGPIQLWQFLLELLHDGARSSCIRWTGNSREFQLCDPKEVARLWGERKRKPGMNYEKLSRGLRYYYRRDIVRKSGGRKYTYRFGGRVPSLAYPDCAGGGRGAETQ
As to conditions: protein: recombinant; tags: N-terminal GST; dsDNA, one strand shown. The procedure, abridged:
as §1

In test [9] the target is T5, ETV7 (Homo sapiens, UniProt Q9Y603 1-341).
T5 sequence: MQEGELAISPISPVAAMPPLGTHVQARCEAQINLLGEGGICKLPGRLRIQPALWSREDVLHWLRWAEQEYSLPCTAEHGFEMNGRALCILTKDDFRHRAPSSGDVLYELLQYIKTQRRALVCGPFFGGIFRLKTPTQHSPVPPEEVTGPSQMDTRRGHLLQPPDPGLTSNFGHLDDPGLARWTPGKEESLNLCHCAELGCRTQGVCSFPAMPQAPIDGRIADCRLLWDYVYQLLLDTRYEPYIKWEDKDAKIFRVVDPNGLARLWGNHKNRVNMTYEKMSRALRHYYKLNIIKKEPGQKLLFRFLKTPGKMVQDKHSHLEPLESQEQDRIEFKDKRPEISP
The following applies: protein: recombinant; tags: N-terminal GST; dsDNA, one strand shown. The procedure, abridged:
as §1

Sequence of ELF4 (Q99607 whole entry): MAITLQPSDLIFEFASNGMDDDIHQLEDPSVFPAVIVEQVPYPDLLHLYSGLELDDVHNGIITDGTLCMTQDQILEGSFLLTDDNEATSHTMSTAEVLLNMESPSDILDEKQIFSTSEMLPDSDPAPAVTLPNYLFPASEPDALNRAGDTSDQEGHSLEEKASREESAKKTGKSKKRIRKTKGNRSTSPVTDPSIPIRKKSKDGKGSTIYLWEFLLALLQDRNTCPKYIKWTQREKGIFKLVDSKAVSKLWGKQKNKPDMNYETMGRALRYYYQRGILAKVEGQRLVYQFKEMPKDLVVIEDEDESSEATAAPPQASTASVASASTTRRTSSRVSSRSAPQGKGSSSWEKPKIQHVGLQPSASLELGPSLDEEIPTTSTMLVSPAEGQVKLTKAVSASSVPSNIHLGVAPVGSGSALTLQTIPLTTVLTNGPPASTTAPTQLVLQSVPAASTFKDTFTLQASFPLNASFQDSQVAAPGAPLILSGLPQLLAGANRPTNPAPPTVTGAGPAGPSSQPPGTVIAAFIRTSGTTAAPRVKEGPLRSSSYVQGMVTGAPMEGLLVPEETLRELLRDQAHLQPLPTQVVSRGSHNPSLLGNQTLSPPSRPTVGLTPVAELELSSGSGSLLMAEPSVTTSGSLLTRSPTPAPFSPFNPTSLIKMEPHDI
Sequence of HSF1 (Q00613 whole entry): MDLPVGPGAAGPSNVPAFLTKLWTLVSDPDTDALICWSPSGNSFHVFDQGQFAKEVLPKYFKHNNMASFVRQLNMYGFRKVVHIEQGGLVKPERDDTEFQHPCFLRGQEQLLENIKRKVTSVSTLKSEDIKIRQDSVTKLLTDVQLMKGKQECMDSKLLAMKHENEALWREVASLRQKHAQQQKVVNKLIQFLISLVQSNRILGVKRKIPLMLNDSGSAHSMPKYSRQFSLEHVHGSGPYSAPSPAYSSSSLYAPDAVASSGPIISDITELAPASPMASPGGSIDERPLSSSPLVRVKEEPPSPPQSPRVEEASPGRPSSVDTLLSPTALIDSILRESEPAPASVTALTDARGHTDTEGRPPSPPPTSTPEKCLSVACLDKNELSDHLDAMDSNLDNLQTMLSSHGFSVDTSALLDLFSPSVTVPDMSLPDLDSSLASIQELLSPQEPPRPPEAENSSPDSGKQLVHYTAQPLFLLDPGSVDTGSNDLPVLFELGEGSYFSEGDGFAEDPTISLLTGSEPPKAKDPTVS
Sequence of CRX (O43186 whole entry): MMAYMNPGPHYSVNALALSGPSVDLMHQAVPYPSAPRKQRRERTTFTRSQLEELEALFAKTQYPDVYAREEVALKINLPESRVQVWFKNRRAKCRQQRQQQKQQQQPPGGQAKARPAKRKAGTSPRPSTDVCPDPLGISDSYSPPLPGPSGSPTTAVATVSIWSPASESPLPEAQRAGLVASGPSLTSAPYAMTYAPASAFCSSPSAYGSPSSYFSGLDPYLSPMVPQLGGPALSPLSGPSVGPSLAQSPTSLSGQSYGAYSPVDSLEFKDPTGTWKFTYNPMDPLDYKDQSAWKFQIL

For the sequence TAGCGC, the binding signal in [1] is 1.01 fold enrichment (6-mer frequency, TF over GST control); in test [2], 1.02 fold enrichment (6-mer frequency, TF over GST control); in test [3], 1.01 fold enrichment (6-mer frequency, TF over GST control); in [4] it was 1.03 fold enrichment (6-mer frequency, TF over GST control); in test [5] it was 1.07 fold enrichment (6-mer frequency, TF over GST control); in test [6], 1.03 fold enrichment (6-mer frequency, TF over GST control).

As to CGAAGT, the binding signal is 1.08 fold enrichment (6-mer frequency, TF over GST control) in test [2]; 1 fold enrichment (6-mer frequency, TF over GST control) in test [7]; 1.03 fold enrichment (6-mer frequency, TF over GST control) in [8]; 1.06 fold enrichment (6-mer frequency, TF over GST control) in test [9].

In the case of ATCGCG, the binding signal in test [2] was 1.09 fold enrichment (6-mer frequency, TF over GST control); in test [3], 1 fold enrichment (6-mer frequency, TF over GST control); in [7] it was 1 fold enrichment (6-mer frequency, TF over GST control); in test [9], 1.05 fold enrichment (6-mer frequency, TF over GST control).

In the case of TCAGAA, the binding signal in test [2] was 1.26 fold enrichment (6-mer frequency, TF over GST control); in [3], 1 fold enrichment (6-mer frequency, TF over GST control); in test [4], 1.12 fold enrichment (6-mer frequency, TF over GST control).

Turning to CCCAGA, the binding signal in test [2] was 1.31 fold enrichment (6-mer frequency, TF over GST control); in test [7], 1.01 fold enrichment (6-mer frequency, TF over GST control).
